This is an account of results in PubChem BioAssay (NCI).

The nature of assay [1]: NCI Yeast Anticancer Drug Screen. Data for the rad50 strain (AID 155).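 Also: 0% = growth of vehicle-only cultures of the same strain.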 Particulars: S. cerevisiae rad50 strain growth inhibition, active compounds read high; at 50.0 µM unless noted. Put shortly:
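Relative growth inhibition (compound vs vehicle) was measured in yeast with a defined repair-gene alteration.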

The nature of assay [2]: NCI Yeast Anticancer Drug Screen. Data for the mec2-1 strain (AID 157). Particulars: S. cerevisiae mec2-1 strain, active compounds read high; at 50.0 µM unless noted. The method, boiled down: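 Compounds were applied to mec2-1 yeast cells. Their growth was then compared with that of vehicle-treated cultures to give growth inhibition.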
The nature of assay [3]: NCI Yeast Anticancer Drug Screen. Data for the sgs1 mgt1 strain (AID 161).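 Also: 0% = growth of cultures given vehicle only.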 Particulars: S. cerevisiae sgs1 mgt1 strain, active compounds read high; at 50.0 µM unless noted. Put shortly:
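Percent growth inhibition was derived by comparing compound-exposed mutant yeast with vehicle-exposed cultures. The strain carries alterations in DNA damage repair.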

Assay [4] is described as follows: NCI Yeast Anticancer Drug Screen. Data for the cln2 rad14 strain (AID 165).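 Also: 0% = growth equal to vehicle treated cultures.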 Particulars: S. cerevisiae cln2 rad14 strain, active compounds read high; at 50.0 µM unless noted. Put shortly:
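Strain: cln2 rad14 yeast, altered in cell cycle control and DNA damage repair. Read-out: growth inhibition vs vehicle.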

Assay [5] in a line: NCI Yeast Anticancer Drug Screen. Data for the bub3 strain (AID 167). Particulars: S. cerevisiae bub3 mutant strain, active compounds read high; at 50.0 µM unless noted. Put shortly:
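Screening used yeast with an engineered genetic alteration affecting cell cycle control. Compound-exposed cultures were compared with vehicle cultures, and reduced growth was taken as inhibition.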

Assay [6] in a line: NCI Yeast Anticancer Drug Screen. Data for the mlh1 rad18 strain (AID 175). Particulars: S. cerevisiae mlh1 rad18 strain growth inhibition, active compounds read high; at 50.0 µM unless noted. The method, boiled down:
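A repair-deficient yeast strain is exposed to test compound, and growth is scored relative to vehicle-treated controls.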

Structures are written as SMILES. About 79,000 compounds went through this panel and 15% of them were active in at least one assay; those are over-represented in the sample as a whole. Unmarked numbers belong to inactive results. Calls of active or inactive are those of the source. Rule as the data show it: active = growth inhibition above about 70%; inactive = the rest.

Regarding `c1ccc(C(=NN=C(c2ccccc2)c2ccccc2)c2ccccc2)cc1`, the growth inhibition in assay [1] is 17.9%; in assay [2], 23.9%; in assay [3], 8.4%; in assay [4], 30.5%; in assay [5] it was 1.25%; in assay [6], 6.25%.

For `CCc1nc(N)nc(N)c1-c1ccc(NC2CCCCC2)c([N+](=O)[O-])c1`, the growth inhibition is 10.3% in assay [1]; 14.2% in assay [2]; 16.1% in assay [3]; 17.9% in assay [4]; -6.05% in assay [5]; 27.1% in assay [6].

Regarding `NC(=S)c1ccc2ccccc2c1`, the growth inhibition is 9.95% in assay [1]; 13.9% in assay [2]; 15.1% in assay [3]; 6.15% in assay [4]; 15.2% in assay [5]; 9.2% in assay [6].

Regarding `Cc1cc2c(C)nn(Cc3ccccc3)c2c(C(N)=O)c1C`, the growth inhibition is 9.85% in assay [1]; -6.65% in assay [2]; -10% in assay [3]; 35.6% in assay [4]; -3.1% in assay [5]; 51.4% in assay [6].

On to `COC(=O)C(=O)C1(c2ccccc2)C(=O)C(c2ccccc2)=CC1O` (stereo not given), for which the growth inhibition in assay [1] was 15.3%; in assay [2], 10.5%; in assay [3], 10.1%; in assay [4] it was 0.7%; in assay [5], 8.4%; in assay [6], 18.6%.

On to `CCOC(=O)C1(C#N)C(C#N)(C#N)C1(CC)CC` (stereo not given), for which the growth inhibition in assay [1] was -11.2%; in assay [2], 19.6%; in assay [3], -1.55%; in assay [4] it was 10.3%; in assay [5], -6.4%; in assay [6] it was -20.8%.

Turning to `COc1ccc(C(=O)Oc2ccccc2C(C)=O)cc1`, the growth inhibition in assay [1] was -2.65%; in assay [2], -7.05%; in assay [3], 0.7%; in assay [4], -24.6%; in assay [5], -5.6%; in assay [6], -12.8%.

Regarding `CN(C)S(=O)(=O)c1ccccc1C(O)(c1ccccc1)c1ccccc1` (tested in a mixture with another compound), the growth inhibition in assay [1] is 35.1%; in assay [2], 8.7%; in assay [3], -7.75%; in assay [4], -4.55%; in assay [5] it was 15.2%; in assay [6], 32.4%.

In the case of `CCCNCCC`, the growth inhibition in assay [1] was 2.1%; in assay [2], -5.4%; in assay [3], 14.5%; in assay [4], -12.4%; in assay [5], 4.2%; in assay [6], 1.65%.

For the compound `c1cc(-c2ncc[nH]2)ccn1`, the growth inhibition in assay [1] was -6.9%; in assay [2] it was -12.2%; in assay [3], -4.25%; in assay [4], -4.05%; in assay [5] it was 6.1%; in assay [6] it was -8.2%.

Turning to `CCCCC(Sc1nn(C2OC(COC(=O)c3ccccc3)C(OC(=O)c3ccccc3)C2OC(=O)c2ccccc2)c(=O)[nH]c1=O)C(=O)OCC` (stereo not given), the growth inhibition was -1.45% in assay [1]; -10.6% in assay [2]; -21.4% in assay [3]; -33.4% in assay [4]; -4.7% in assay [5]; 7.45% in assay [6].

Turning to `CCN(CC)CC(=O)Nc1ccc2c(c1)C(=O)c1ccc(NC(=O)CN(CC)CC)cc1C2=O`, the growth inhibition in assay [1] is 22.1%; in assay [2], 8%; in assay [3], -4.5%; in assay [4] it was 16.4%; in assay [5], -1.2%; in assay [6] it was -8%.

On to `OC1CN(c2ccc(Br)cc2)CC(O)CN(c2ccc(Br)cc2)C1` (stereo not given), for which the growth inhibition in assay [1] is 98.7% (active); in assay [2], 99.7% (active); in assay [3], 99.7% (active); in assay [4] it was 99.5% (active); in assay [5], 99.5% (active); in assay [6], 99.7% (active).

For `O=C1OC(Oc2ccccc2)c2cc3c(cc21)OCO3` (stereo not given), the growth inhibition in assay [1] was 20.4%; in assay [2], -6.05%; in assay [3] it was 21.3%; in assay [4], 20.6%; in assay [5] it was 17.9%; in assay [6] it was 29.5%.

Take `CCOC(=C\C(=O)NC)/C=C/c1ccc([N+](=O)[O-])cc1`: the growth inhibition in assay [1] is -5.75%; in assay [2], 0.65%; in assay [3] it was -6.1%; in assay [4], -18.4%; in assay [5], 5.85%; in assay [6], -3.45%.

On to `COCc1ccc2c(c1)C(O)NC(=O)O2` (stereo not given), for which the growth inhibition in assay [1] is 4.75%; in assay [2], -4.05%; in assay [3] it was 13.3%; in assay [4], -28.2%; in assay [5], -8.55%; in assay [6], 16.1%.

Consider `CN(C)CCl`, for which the growth inhibition is -1.4% in assay [1]; -28.2% in assay [2]; -12.4% in assay [3]; -4.1% in assay [4]; -15.5% in assay [5]; -13.1% in assay [6].

For the compound `O=S(=O)(O)c1cc(S(=O)(=O)O)c2cc(O)ccc2c1`, the growth inhibition is 0.6% in assay [1]; 3.35% in assay [2]; 13.4% in assay [3]; -18.6% in assay [4]; 5.35% in assay [5]; 28.4% in assay [6].

In the case of `O=C1C(=O)c2ccccc2C(O)=C1C1CCCCC1`, the growth inhibition in assay [1] was 44.4%; in assay [2], 2.15%; in assay [3], 24.3%; in assay [4], 5.55%; in assay [5], 18.1%; in assay [6], 26.9%.

For the compound `CCCCC(CC)CCC(C)O` (stereo not given), the growth inhibition in assay [1] was -6.75%; in assay [2], -4.75%; in assay [3] it was 25.6%; in assay [4], -40.4%; in assay [5], -16.8%; in assay [6], -14.7%.
